Screening data: PubChem BioAssay, National Center for Advancing Translational Sciences (NCATS)
Hits are enriched below; roughly 2.6% of the tested compounds scored in any of these assays.
AmpC nodet inh – Promiscuous and Specific Inhibitors of AmpC Beta-Lactamase (assay without detergent); actives 1.8% (n = 71,000); P00811; AID 585, 2007; Potency, µM (series often up to 28.7 µM), for inactives: top-dose activity change, negative = inhibition; AmpC nitrocefin hydrolysis, absorbance 480 nm, no detergent; also: % of control where 0% means no effect
Target sequence (P00811 whole entry, looked up): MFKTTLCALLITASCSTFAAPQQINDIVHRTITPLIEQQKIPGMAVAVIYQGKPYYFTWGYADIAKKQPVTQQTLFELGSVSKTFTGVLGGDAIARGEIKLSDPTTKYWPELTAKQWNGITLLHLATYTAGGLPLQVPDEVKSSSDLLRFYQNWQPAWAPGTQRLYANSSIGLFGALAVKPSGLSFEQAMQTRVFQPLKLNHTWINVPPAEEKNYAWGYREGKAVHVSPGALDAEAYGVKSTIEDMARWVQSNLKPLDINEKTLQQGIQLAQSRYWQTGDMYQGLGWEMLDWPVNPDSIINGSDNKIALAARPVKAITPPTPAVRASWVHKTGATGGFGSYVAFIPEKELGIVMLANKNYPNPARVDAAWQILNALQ
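AmpC in 20 mM phosphate buffer pH 7.0 was preincubated 15 min at room temperature with compounds. Nitrocefin (800 uM stock) was then added and hydrolysis followed at 480 nm every 20 s for 4 min.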
AmpC det inh – Promiscuous and Specific Inhibitors of AmpC Beta-Lactamase (assay with detergent); purified AmpC, nitrocefin hydrolysis with detergent; Potency, µM (top dose mostly 28.7 µM), inactives show top-dose activity change, negative = inhibition; actives 0.09% (n = 71,000); AID 584, 2007; active = well fitted curve in the direction sought with a large enough effect; inconclusive = small, poorly fitted or top-dose-only effect; also: % is scaled to controls: 0 for no effect and ±100 for the full control effect
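E. coli AmpC (5.3 nM) in 20 mM phosphate pH 7.0 with 0.01% Triton X-100, preincubated 15 min RT with compound; nitrocefin (2 uL of 800 uM stock) hydrolysis followed by 480 nm absorbance every 20 s over 4 min.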
Anthrax LT inh – qHTS Assay for Anthrax Lethal Toxin Internalization | Cells, anthrax lethal toxin internalization, FRET ratio (460/530) | Potency, µM (highest dose often 40 µM), inactives show top-dose activity change, negative = inhibition, actives largely listed as inhibitors | actives 0.67% (n = 70,000) | AID 912, 2007; also: % is scaled to controls: 0 for no effect and ±100 for the full control effect; nearly all actives have a fitted effect of over 50% in size
SmPrx2 inh – Schistosoma Mansoni Peroxiredoxins (Prx2). S. mansoni Prx2 activity coupled to TGR/GSH (TGR is thioredoxin glutathione reductase), NADPH fluorescence loss, qHTS. Potency, µM. actives 0.07% (n = 65,000). AID 448, 2006
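Coupled assay in which S. mansoni TGR passes NADPH reducing equivalents via glutathione to Prx2, which reduces H2O2. Compounds were preincubated 15 min at room temperature with 25 nM TGR/50 nM Prx2 mix. Kinetic NADPH fluorescence loss (ex 365/em 450 nm) was monitored.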
An asterisk follows results filed as active; u = inconclusive; x = no result shown; ! = a repeat was not active; [ ] = remark or other dose. Unless noted, calls follow the shape of the full dose curve. Potency is read from the fitted curve at half-maximal effect.

SMILES	AmpC nodet inh	AmpC det inh	Anthrax LT inh	SmPrx2 inh
COc1cccc(-n2c(Cc3cc(=O)[nH]c(=O)[nH]3)nnc2SCC(=O)N2CCCC2)c1	-8%	17%	1%	>57
CO/N=C\[C@@H](NS(=O)(=O)c1ccc(C)cc1)[C@H](C)/C=C\CC(=O)OC	x	x	24%[8 µM]	x
Cn1c(C(=O)NCCN2CCc3ccccc3C2)cc2c(=O)n(C)c3ccccc3c21	102%	7%	7.9µM*	>57
Cc1n[nH]c(C)c1S(=O)(=O)N1CCCC(C(=O)NC2CCCc3ccccc32)C1 (configuration not stated)	4µM*[single pt active]	11%	-10%	>57
C=CS(=O)(=O)c1ccc(Oc2ccc(S(=O)(=O)C=C)cc2)cc1	15%	2%	4µM*	u
O=C(C1CC(c2ccc(F)cc2)=NO1)N1CCc2ccccc2C1 (configuration not stated)	4µM*[single pt active]	12%	u	>57
O=C(c1ccccc1)[C@H](Nc1ccc2ccccc2c1)c1ccccc1	-17%[5.75 µM]	-2%[5.75 µM]	-26%[8 µM]	>57
O=C1Nc2ccccc2OC1CC(=O)N1CCCC1 (configuration not stated)	4µM*[single pt active]	11%	5%	>57
COC(=O)c1nc2n(n1)C(c1cccc(Cl)c1)C1=C(CC(C)(C)CC1=O)N2 (configuration not stated)	4µM*[single pt active]	11%	5%	>57
CN(C)CCCN1C(=O)CSC1c1ccccc1 (configuration not stated)	3.2µM*[single pt active]	11%	-12%	>57
COc1ccc(-n2c(Cc3cc(=O)[nH]c(=O)[nH]3)nnc2SCC(=O)Nc2ccccc2)cc1	u	11%	u	>57
COc1ccc(C)cc1NC(=O)c1cc2c(CO)cnc(C)c2oc1=N	3.2µM*[single pt active]	13%	u	>57
O=C(O)[C@@H]1[C@@H]2C[C@@H]3[C@@H](OC(=O)[C@@H]31)[C@H]2Br	-2%[5.75 µM]	0%[5.75 µM]	-4%[8 µM]	>57
CC1(C)N=C(N)N=C(N)N1c1cccc(C(=O)Nc2ccc(S(=O)(=O)F)cc2)c1	3%[5.75 µM]	-1%[5.75 µM]	u	>57
CCO[P@]1(=O)OC[C@@H]2O[C@H](n3cnc4c(N)ncnc43)[C@H](O)[C@@H]2O1	7%[5.75 µM]	-2%[5.75 µM]	-1%[8 µM]	>57
O=C(Cc1c[nH]c2ccccc12)Nc1nc2ccccc2[nH]1	7.9µM*	2%	-2%	>57
CC(=O)OCC1=C(C(=O)O)N2C(=O)[C@@H](N)[C@@H]2SC1	5µM*	u	7%[3.58 µM]	>57
Cc1oc(-c2ccccc2F)nc1CS(=O)CC(=O)NCc1cccs1 (configuration not stated)	4µM*[single pt active]	10%	0%	>57
N#Cc1sc2nc3c(c(-c4ccco4)c2c1N)CCCC3	13µM*[single pt active]	10%	-14%	>57
COc1ccc(NC(=O)CC2Oc3ccccc3NC2=O)cc1 (configuration not stated)	4µM*[single pt active]	9%	-5%	>57
O=C(/C=C\c1ccc(O)c(O)c1)O[C@H]1C[C@@](O)(C(=O)O)C[C@H](O)[C@@H]1O	4%	-2%	u	>57
Cc1cc(-c2ccccc2)n2ncc(C#N)c2n1	4µM*[single pt active]	13%	-13%	>57
COc1ccc2c(c1O)-c1cccc3c1[C@H](C2)N(C)CC3	-4%	0%	u	>57
O=C(CC1Oc2ccccc2NC1=O)NCc1ccccc1 (configuration not stated)	-3%	5%	-10%	>57
Cc1ccccc1Cn1nc(C)c(NC(=O)c2noc3c2CCc2ccccc2-3)c1C	64%	13%	u	u
SMILES	AmpC nodet inh	AmpC det inh	Anthrax LT inh	SmPrx2 inh
C[C@H](Br)CN(C[C@H](C)Br)c1ccc2c(c1)Cc1ccccc1-2	26%[5.75 µM]	16%[5.75 µM]	-2%[8 µM]	>57
Cc1cc(NC(=O)c2cc(-c3cccs3)nc3ccccc23)no1	4µM*[single pt active]	5%	u	>57
N#CCc1ccccc1[N+](=O)[O-]	-5%	9%	-3%	x
CCCCNc1cc(=O)n(C)c(=O)[nH]1	4µM*[single pt active]	11%	6%	>57
CCOC(=O)C1CCN(C(c2cc(OC)c(OC)c(OC)c2)c2sc3nc(C)nn3c2O)CC1 (configuration not stated)	10%	6%	16µM*	>57
COc1ccc(CCNC(=O)C2(C)CCC(=O)N2CCC(C)C)cc1OC (configuration not stated)	4µM*[single pt active]	18%	-21%	>57
CCc1ccccc1S(=O)(=O)Cc1ccc(C(=O)NCc2ccc3c(c2)OCO3)o1	4µM*[single pt active]	6%	u	>57
OCC(CO)(CO)N=Cc1cc(Br)ccc1O	-6%	4%	-20%	>57
CCSc1ccc2c(c1)N(CCCN1CCN(C)CC1)c1ccccc1S2	57%[12.8 µM]	-3%[12.8 µM]	15%[3.58 µM]	>57
CC(C)C[C@H](NP(=O)(O)O[C@@H]1O[C@@H](C)[C@@H](O)[C@@H](O)[C@H]1O)C(=O)N[C@@H](Cc1c[nH]c2ccccc12)C(=O)O	7%	-1%	-15%	>57
COc1ccc(-c2nc(CS(=O)CC(=O)NCc3ccc4c(c3)OCO4)c(C)o2)cc1 (configuration not stated)	96%	14%	-5%	>57
Cc1ccccc1NC(=O)NCCN1C(=O)C2C3C=CC(C3)C2C1=O (configuration not stated)	2µM*[single pt active]	13%	-13%	>57
CCCCCCCCCCCCCCCCCCNC(=O)OC[C@@H](COP(=O)([O-])OCC[n+]1ccsc1)OC	31%	-3%	-1%	>57
O=C(O)CCC(=O)N1CCN(c2ccccn2)CC1	u	17%	-9%	>57
COc1cccc(-n2c(Cc3cc(=O)[nH]c(=O)[nH]3)nnc2SCC(=O)N2CCC(C)CC2)c1	8%	-1%	14%	>57
S=C(S)O[C@@H]1C[C@@H]2C[C@H]1[C@@H]1CCC[C@H]21	16µM*!	16µM*!	u	>57
CCOC(=O)Cn1c(=O)oc2cc(S(=O)(=O)NCc3ccccn3)ccc21	17%	12%	9%	>57
CCN(CC)CCNC(=O)c1cc2c(-c3ccc(Cl)cc3)nn(C)c2s1	4µM*[single pt active]	5%	10µM*	>57
CC1CCN(S(=O)(=O)c2ccc3c(c2)oc(=O)n3CC(=O)NCc2ccc3c(c2)OCO3)CC1	4µM*	4%	u	>57
COc1cc(C)cc2c(-c3c(O)cc(O)c4c3C[C@H](C)N[C@@H]4C)cc(-c3cc(-c4c(O)cc(O)c5c4C[C@H](C)N[C@@H]5C)c4cc(C)cc(OC)c4c3O)c(O)c12	-10%[5.75 µM]	-4%[5.75 µM]	-11%[8 µM]	>57
Cc1c(C(=O)O)c(O)cc2c1C(=O)c1c(O)c([C@@H]3O[C@H](CO)[C@@H](O)[C@H](O)[C@@H]3O)c(O)c(O)c1C2=O	51%	0%	-9%	>57
CCC(C)N(CCNC(=O)CC1Oc2ccc(C)cc2NC1=O)C1CCCCC1 (configuration not stated)	7%	8%	u	>57
O=C(Cn1c(=O)oc2cc(S(=O)(=O)N3CCCC3)ccc21)NCc1ccccn1	4µM*[single pt active]	12%	-4%	>57
CC12C=C(/C=C/CCc3ccco3)C(C)(C1)C(CCc1ccco1)CC2=O (configuration not stated)	x	x	-10%[8 µM]	x
Cn1nc(-c2ccc(Cl)cc2)c2cc(C(=O)NC3CC3)sc21	4µM*[single pt active]	10%	-2%	>57
